35 compounds from PubChem BioAssay (NCI) can be followed below.

SMILES strings stand for the structures. Compounds without any hit were thinned out: in the full panel of roughly 83,000, 20% have a hit.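 Testing used 96-well plates and a 48-hour single-concentration exposure. Example: -40 means 40% of the starting cells died.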 Unmarked numbers belong to inactive results. Active and inactive are the calls of the source. Rule for the calls: active = growth percent below 10; inactive = the rest.

The subject of the test is MDA-MB-435 melanoma. Kind of test: NCI-60 one-dose screen, 48 h (100 = growth as untreated, 0 = no growth, -100 = all killed). As to conditions: 10 µM unless noted.
On to `C[C@H]1[C@H]2[C@H]3CC[C@@H]4[C@@]5(C)C/C(=C/c6ccco6)C(=O)C(C)(C)[C@@H]5CC[C@@]4(C)[C@]3(C)CC[C@]23CO[C@]1(C)[C@@H](C(=O)/C=C\c1ccco1)C3`, for which the growth is 43.4%.
On to `O=C(CCCCCCN1CC(=O)N2[C@@H](c3ccccc3Cl)c3[nH]c4ccccc4c3C[C@H]2C1=O)NO`, for which the growth is 59.3%.
Regarding `O=C(Nc1cccc(C(F)(F)F)c1)Nc1cccc(C(F)(F)F)c1`, the growth was 9.11% (active).
Then `CC1=C([Se]CC(OC(=O)CC[Se]c2ccccc2)C(=O)NCCCCCC(=O)OCc2ccccc2)C(=O)c2ccccc2C1=O` (stereo not given), with 20%.
Then `CCCCNC(=O)Oc1ccc2c(=O)c3sc4c(=O)c5ccccc5c(=O)c4c3c(=O)c2c1`, with -88.9% (active); and `C=C1C(=O)O[C@H]2[C@H]1CC/C(COC(=O)C(=O)c1c[nH]c3ccc(OC)cc13)=C\CC[C@@]1(C)O[C@@H]21`, with -85.3% (active); and `O=c1[nH]nc(-c2ccccc2)c2c(-c3ccccc3)onc12`, with 16.7%.
Take `COc1cc(-c2nn(-c3ccccc3)cc2-c2ccnc(NCCNS(=O)(=O)c3ccc(Cl)cc3)n2)ccc1Cl`: the growth is 28.2%.
As for `CCCCn1c(=O)c2c(nc(NCCc3ccc(O)c(O)c3)n2CCC)n(CCCC)c1=O`, the figure is 82.6%.
As for `S=C(c1ccc2c(c1)OCO2)N1CCN(c2ccccc2Cl)CC1`, the figure is 99.9%; as for `CC1=NOC(=O)/C1=C\c1ccc(O)cc1`, 102%.
Then `O=[N+]([O-])c1ccc(N2c3ccncc3Sc3ccncc32)cc1`, with 112%.
`C=CCNc1nc(NN2C(=O)c3cccc4cccc(c34)C2=O)nc(-n2cnc3ccccc32)n1`: the growth was 97.5%.
Take `Nc1ccc2c(c1)c(N)nn2C(=O)Nc1ccc(Cc2ccccc2)cc1`: the growth is 68.9%.
Then `COC(=O)c1ccc(CSc2nnc(-c3c(C)nc4ccc(C)cn34)o2)cc1`, with 102%; and `Cc1cc(O)c(C2=NN(c3ccc(S(N)(=O)=O)cc3)C(c3ccccc3Cl)C2)cc1Cl` (stereo not given), with 8.16% (active).
Then `Cc1ccc(Cc2cnc(NC(=O)c3ccc4noc(-c5ccccc5)c4c3)s2)cc1`, with 85.8%.
As for `Cn1cc(-c2csc(-c3cccc(F)c3)n2)c2cccnc21`, the figure is -53.6% [100 µM] (active); as for `COc1c(CCC[P+](c2ccccc2)(c2ccccc2)c2ccccc2)cc2c(c1OC)OCO2`, 2.57% (active).
For the compound `Cc1ccc(Nc2nc(N)nc(CSCC(=O)NN)n2)cc1`, the growth was 94.3%.
Then `O=C(N/N=C/c1ccncc1)c1ccc(C(F)(F)F)nc1Nc1cccc(C(F)(F)F)c1`, with 36.4%; and `COc1cc2c(cc1-c1c(C)noc1C)ncc1nc(C3CCC(F)(F)CC3)n(C3CCC(OC(F)F)CC3)c12` (stereo not given), with 55.2%.
Then `O=c1[nH][n+](-c2ccc(Cl)cc2)no1`, with 30.8%.
Then `O=C(CCc1nnc(CN(c2ccccc2)c2ccccc2)o1)c1nc2ccccc2[nH]1`, with 94.3%; and `Cc1cccc(Cc2cnc(NC(=O)c3ccc4nnsc4c3)s2)c1`, with 82.7%.
As for `Cc1ccc(C(=O)COc2cccc(/C=C3\Oc4ccccc4C3=O)c2)cc1`, the growth was 90.2%.
As for `CN(C)CCC=C1c2ccccc2C(C)(C)c2ccccc21`, the figure is 66.9%; as for `COc1cc(C2CC(c3cc(OC)c(OCCCOc4ccc(-n5c(/C=C/c6ccccc6)nc6ccccc6c5=O)cc4)c(OC)c3)=NO2)cc(OC)c1OC` (stereo not given), 110%; as for `CS(=O)c1cccc(-c2ccc3nc(N)n(-c4ccc(C(F)(F)F)cc4)c(=O)c3c2)c1` (stereo not given), 105%.
As for `CC(C)(C)C(CCc1ccc(Cl)cc1)N1CCN(C2CCCCC2)CC1` (stereo not given), the figure is 39.2%; as for `CNC(=O)CCN1CCN(CC/C=C2\c3ccccc3Sc3ccc(Cl)cc32)CC1`, 72.3%; as for `O=c1ssc(Cl)c1-c1ccccc1`, 98.4%.
As for `O=C1CC(N2C(=O)/C(=C/C(Cl)=C\c3ccc([N+](=O)[O-])cc3)SC2=S)C(=O)N1c1ccc(O)cc1` (stereo not given), the figure is -12% (active); as for `COC(=O)CCC1=C(C)C2=NC1=CC1=NC(=CC3=NC(=Cc4[nH]c(/c(=C(/C)O)c4C)=C2)C(C(C)=O)=C3C)C(C)=C1CCC(=O)OC`, 108%.
As to `CC1SC(c2ccc(OCc3ccccc3)cc2)N(NC(=O)C(O)(c2ccccc2)c2ccccc2)C1=O` (stereo not given), the growth was 57.7%.
